# KCNQ2 inh: KCNQ2 (rat) channel inhibition; O88943; CHO-K1 KCNQ2, FluxOR thallium flux, 20 min; stronger effect = lower value; B-score at 10 µM; actives 1.1% (n = 310,000); AID 2156;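 active = fluorescence ratio B-score at most minus 3 library SDs, with starting brightness B-score within 2 library SDs, cut at about -5.5 in these data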
# Target sequence (O88943 whole entry, looked up): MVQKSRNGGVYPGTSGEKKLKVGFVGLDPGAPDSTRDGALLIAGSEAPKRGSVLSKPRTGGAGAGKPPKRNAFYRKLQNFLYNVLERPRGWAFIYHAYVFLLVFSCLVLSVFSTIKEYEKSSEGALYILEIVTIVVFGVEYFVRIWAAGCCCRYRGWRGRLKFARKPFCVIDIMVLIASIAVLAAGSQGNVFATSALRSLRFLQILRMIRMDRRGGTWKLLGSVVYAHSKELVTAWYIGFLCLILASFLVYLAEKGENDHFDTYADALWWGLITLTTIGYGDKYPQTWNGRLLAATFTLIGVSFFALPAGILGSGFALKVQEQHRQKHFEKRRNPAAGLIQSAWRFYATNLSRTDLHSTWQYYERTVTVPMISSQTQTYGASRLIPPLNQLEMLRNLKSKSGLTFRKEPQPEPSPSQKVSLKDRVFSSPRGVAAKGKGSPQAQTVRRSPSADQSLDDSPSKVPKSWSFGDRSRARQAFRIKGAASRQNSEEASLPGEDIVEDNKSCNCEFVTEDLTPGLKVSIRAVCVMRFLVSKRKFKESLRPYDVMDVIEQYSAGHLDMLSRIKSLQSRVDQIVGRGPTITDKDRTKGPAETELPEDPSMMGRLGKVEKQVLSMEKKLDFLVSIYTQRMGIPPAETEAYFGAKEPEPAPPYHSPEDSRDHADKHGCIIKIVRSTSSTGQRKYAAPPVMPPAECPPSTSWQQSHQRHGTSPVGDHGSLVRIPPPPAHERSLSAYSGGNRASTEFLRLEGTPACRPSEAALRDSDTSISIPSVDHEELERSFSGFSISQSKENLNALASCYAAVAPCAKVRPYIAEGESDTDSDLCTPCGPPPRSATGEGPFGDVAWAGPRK
# KCNQ2 pot: enhances the rat KCNQ2 potassium channel. actives 0.54% (n = 310,000). B-score at 10 µM. CHO-K1 KCNQ2, FluxOR thallium flux fluorescence; stronger effect = higher value. AID 2239;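 active = fluorescence ratio B-score at least 3 SD of library B-scores, with initial fluorescence B-score within 3 of them, cut at about 5.3 in these data; same plate scores as AID 2156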;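 also: B-score of peak minus minimum over baseline fluorescence ratio after K+ and Tl+ stimulus; positive B-score means potentiation of KCNQ2 with more thallium influx and brighter signal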
# KCNQ2 block conf: confirmation of rat KCNQ2 potassium channel inhibitors. shares compounds with KCNQ2 inh. activity change, negative = inhibition, % at 10 µM. actives 57% (n = 1,000). KCNQ2-expressing cells, thallium flux, inhibition; stronger effect = lower value
# KCNQ1 spec: selectivity of KCNQ2 inhibitors against human KCNQ1; shares compounds with KCNQ2 inh; KCNQ1-expressing cells, FluxOR thallium flux fluorescence; stronger effect = lower value; activity change, negative = inhibition, % at 10 µM; actives 15% (n = 1,000);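 active = activity change at least 3 SD of negative controls below their mean in both duplicate wells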;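 also: CHO cells stably transfected with KCNQ1 and depolarized by potassium stimulus; peak minus minimum fluorescence over baseline after thallium addition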
# CHO Tl ctr: activity in parental CHO cells lacking KCNQ2. thallium flux counter-screen; stronger effect = lower value. AID 493029. shares compounds with KCNQ2 inh. activity change, % at 10 µM. actives 14% (n = 1,000)
# KCNQ2 inh confirm: blocks rat KCNQ2 current in automated patch clamp; actives 49% (n = 550); shares compounds with KCNQ2 inh; KCNQ2-expressing cells; calls only at 10 µM
# Numbers stand for hits; i = inactive; nt = no result shown; + = active, no number. Sampled rows, rich in hits. Any-hit rate of the full collection: about 1.6%. Unless noted, no rule for the calls is given here.
SMILES,KCNQ2 inh,KCNQ2 pot,KCNQ2 block conf,KCNQ1 spec,CHO Tl ctr,others
Cc1nn(C(C)C(=O)N2CCCCC2)c(=O)c2c1sc1ccccc12 (configuration not stated),-8.93,i,-30.0%,i,i,KCNQ2 inh confirm=+
COc1ccc(C(c2c(O)ccc3ccccc23)N2CCOCC2)c(OC)c1 (configuration not stated),-10,i,-32%,i,i,KCNQ2 inh confirm=i
COc1ccc(N(C)S(=O)(=O)c2cccc(C(=O)Nc3cc(OC)ccc3OC)c2)cc1,i,nt,nt,nt,nt,
O=C(c1cccc(Cl)c1)N1CCC(c2nc3ccccc3[nH]2)CC1,i,i,nt,nt,nt,
CC(C)CCNC(=O)COc1cccc2c1OC(C)(C)C2,i,i,nt,nt,nt,
CCn1cnc2c1c(=O)n(Cc1cccc([N+](=O)[O-])c1)c(=O)n2Cc1ccccc1,i,i,nt,nt,nt,
CC(C)c1ccc(NC(=O)Cn2nnc(C(=O)NCc3ccco3)c2N)cc1,i,nt,nt,nt,nt,
CCN(CC)c1ccc(-c2nnc(SCC(=O)Nc3ccccc3C#N)n2-c2ccccc2)cc1,i,nt,nt,nt,nt,
O=Nc1c(O)n(Cc2cccc(C(F)(F)F)c2)c2ccccc12,i,nt,nt,nt,nt,
Cc1cccc(/C(N)=N/OC(=O)Cc2ccccc2)c1,i,i,nt,nt,nt,
Cc1cc2oc(C(=O)N(Cc3ccc(N(C)C)cc3)CC3CCCO3)c(C)c2cc1C (configuration not stated),-8.6,i,-37%,-36%,-34%,KCNQ2 inh confirm=+
O=C(CC1CCCCC1)Nc1ncn[nH]1,i,i,nt,nt,nt,
CN(CCOc1ccccc1)C(=O)C1CCC(=O)N(CCc2ccc(Cl)cc2)C1 (configuration not stated),-7.8,i,i,i,i,
CC(C)c1ccc(N=C2N=C(N)c3ccccc32)cc1,i,nt,nt,nt,nt,
CCc1ccc(-n2cccc2/C=C2/C(=N)N3C(=NC2=O)SN=C3S(C)(=O)=O)cc1,-10,i,-39%,-41%,-35%,KCNQ2 inh confirm=i
CC(C)CNC(=S)Nc1ccc(Oc2ccccc2)cc1,i,i,nt,nt,nt,
NC(=O)C1CC(O)CN1c1nc(CN2CCOCC2)nc2scc(-c3ccccc3)c12 (configuration not stated),-8.9,i,i,i,i,
Cc1c(CCOC(=O)CC23CC4CC(CC(C4)C2)C3)sc[n+]1CC(=O)c1ccccc1,-8.5,i,-20%,i,i,KCNQ2 inh confirm=+
CC1(c2ccc(Cl)cc2Cl)NC(=O)N(CC(=O)Nc2ccc3[nH]c(=O)[nH]c3c2)C1=O (configuration not stated),i,nt,nt,nt,nt,
O=C1CN(C(=O)C2CCC(=O)N(CCc3ccc(Cl)cc3)C2)CCN1 (configuration not stated),i,nt,nt,nt,nt,
O=C(COC(=O)c1cccc(S(=O)(=O)N2CCOCC2)c1)NCCc1ccccc1,i,nt,nt,nt,nt,
COc1ccc(-c2cc(C(=O)Nc3ccc(C(N)=O)cc3)c3ccccc3n2)cc1OC,i,nt,nt,nt,nt,
O=C1C(Cl)=C(N2CCC(C(=O)O)CC2)C(=O)c2ccccc21,i,nt,nt,nt,nt,
Cn1c(=O)[nH]c(NCCc2ccc(O)cc2)c([N+](=O)[O-])c1=O,i,i,nt,nt,nt,
Cc1csc(N2CCCC2c2nc3cc(Cl)c(N4CCCCC4)cc3n2CCCO)n1 (configuration not stated),i,i,nt,nt,nt,
SMILES,KCNQ2 inh,KCNQ2 pot,KCNQ2 block conf,KCNQ1 spec,CHO Tl ctr,others
CCONC(=O)Nc1ccccc1,i,nt,nt,nt,nt,
CC(C)C(OC(=O)c1nsc(Cl)c1Cl)C(=O)NC1CCCCC1 (configuration not stated),i,i,nt,nt,nt,
O=S(=O)(C/C(=C/CO)S(=O)(=O)c1ccccc1)c1ccccc1,-8,i,i,i,i,
COc1ccc(C(CC(=O)c2ccc(C)cc2)Nc2ccc([N+](=O)[O-])cc2)cc1 (configuration not stated),-6.9,i,-42%,-33%,-26%,KCNQ2 inh confirm=i
COc1ccccc1NC(=O)Cc1csc(NC(=O)c2ccccc2)n1,i,i,nt,nt,nt,
COc1ccc(-c2nc3ccccn3c2NCc2ccc3c(c2)OCO3)cc1,-8.4,i,i,i,i,
COc1ccc(Br)cc1C(=O)Nc1ccccc1-c1ccccc1,-9.3,i,-15%,i,i,KCNQ2 inh confirm=i
COc1ccc(NC(=O)NCc2cccnc2)c(OC)c1,i,nt,nt,nt,nt,
O=[N+]([O-])c1cccnc1S(=O)(=O)c1ccccc1,i,nt,nt,nt,nt,
O=C(O)c1cccc(-n2cccc2/C=C/[N+](=O)[O-])c1,i,nt,nt,nt,nt,
O=C(Cc1ccc(F)cc1)Nc1ccc(Cl)cn1,i,nt,nt,nt,nt,
